Compound activity (PubChem)
TPT1 inhibitor = Candida albicans TPT1 enzyme inhibitors, primary screen, biochemical, fluorescence polarization | tRNA 2'-phosphotransferase TPT1 (Candida albicans SC5314) | recombinant caTPT1, FP RNA substrate dephosphorylation | 300,000 tested, 0.81% active | inhibition, % at 5 µM | AID 1962, 2009;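 active means inhibition above the mean of all tested compounds plus 3 SD, set per screening campaign, cut at about 24% in these data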
IDE cell inh = human IDE inhibitors in live cells, primary screen, fluorescence polarization, HEK cells, FAbetaB substrate; AID 434962, 2010; inhibition, % at 5.59 µM; Insulin-degrading enzyme (Homo sapiens), P14735; 320,000 tested, 0.41% active; FAbetaB cleavage;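 active means percent inhibition above the average of all tested compounds plus 3 SD, set per screening campaign, cut at about 16% in these data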;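 further: IDE supplied by intact live HEK cells; FP after avidin binding of uncleaved biotin substrate so inhibition keeps polarization high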
Rin1 Abl inh = inhibitors of Rin1-Abl protein binding, primary screen, biochemical, TR-FRET | inhibition, % at 7.35 µM | AID 588664, 2011 | 360,000 tested, 0.4% active; in the data active means inhibition above about 5%, passing the limit was not always enough
Calb FLC = C. albicans growth inhibition with fluconazole, primary screen, CaCi-2 strain, Alamar Blue fluorescence | AID 1979, 2009 | C. albicans CaCi-2 (fluconazole-resistant clinical isolate) + fluconazole, 48 h | growth inhibition, % (no concentration beside the values) | 300,000 tested, 0.57% active;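 active means growth inhibition above about 58% in most replicates, limit read from the data, passing the limit was not always enough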;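 further: all wells also contain fluconazole at 8 µg/ml as a sub-toxic cotreatment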
Rpn11 block = Rpn11 (PSMD14) deubiquitinase inhibitors, primary screen, biochemical, fluorescence polarization, uHTS. human 26S proteasome, Ub4-pepOG fluorescence polarization; 20S core pre-blocked with epoxomicin. inhibition, % at 20 µM. 360,000 tested, 0.59% active;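 active means inhibition at 20 µM, scaled to each plate's controls, above about 33%, limit read from the data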
IDE cell activ = human IDE activators in live cells, primary screen, fluorescence polarization, HEK cells, FAbeta-B substrate; Insulin-degrading enzyme (Homo sapiens), P14735; FAbeta-B cleavage; 0% vehicle, 100% cell-free pure enzyme wells; activation, % at 5.96 µM; 340,000 tested, 0.073% active; AID 493087, 2011;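 active means activation above the mean of all tested compounds plus 3 SD, set per screening campaign, cut at about 17% in these data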
TPT1 inh confirm = Candida albicans TPT1 inhibitors, confirmation, biochemical, fluorescence polarization, triplicate; inhibition, % at 5 µM; 2,400 tested, 74% active; shares compounds with TPT1 inhibitor; recombinant caTPT1, RNase T1 coupled;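 active means inhibition above the primary screen limit, the mean inhibition of all tested compounds plus 3 SD, cut at about 25% in these data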
RNase T1 inh = RNase T1 inhibitors, counter-screen for TPT1 inhibitor project, biochemical, fluorescence polarization; shares compounds with TPT1 inhibitor; RNase T1 cleavage, 1536-well; inhibition, % at 5 µM; 2,400 tested, 83% active; AID 2153, 2009;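 active means inhibition above the solvent-only control well mean plus 3 SD, limit set per screening run, cut at about 23% in these data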;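 further: inhibitors block cleavage so intact labeled substrate keeps polarization high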
IDE cell inh cf = human IDE inhibitors in live cells, confirmation, fluorescence polarization, HEK cells, FAbetaB substrate; AID 435028, 2010; 1,200 tested, 51% active; shares compounds with IDE cell inh; inhibition, % at 5.59 µM; FAbetaB cleavage;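 active means mean inhibition across triplicate wells above the cutoff set by the earlier primary insulin-degrading enzyme screen, cut at about 16% in these data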
HEK cytotox = cytotoxicity in HEK cells, cytotoxicity control for IDE inhibitor project, cell-based, luminescence. inhibition, % at 5.59 µM. 1,200 tested, 28% active. HEK293 cytotoxicity, ATP luminescence. AID 449730, 2010. shares compounds with IDE cell inh; in the data active means inhibition above about 22%
Rpn11 inh conf = Rpn11 (PSMD14) deubiquitinase inhibitors, confirmation, biochemical, fluorescence polarization, single concentration; purified human 26S proteasome, Ub4-pepOG fluorescence polarization; proteasome pretreated with epoxomicin; AID 602318, 2012; 1,900 tested, 29% active; shares compounds with Rpn11 block; inhibition, % at 20 µM
MMP-2 counter = MMP-2 enzyme inhibition, confirmation, counter-screen for RPN11 inhibitor project, biochemical, fluorescence, single concentration. shares compounds with Rpn11 block. recombinant MMP-2, FRET peptide cleavage fluorescence. inhibition, % at 20 µM. 1,900 tested, 4% active;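 further: human MMP-2 activated beforehand with APMA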
Target sequence (P08253 whole entry, looked up): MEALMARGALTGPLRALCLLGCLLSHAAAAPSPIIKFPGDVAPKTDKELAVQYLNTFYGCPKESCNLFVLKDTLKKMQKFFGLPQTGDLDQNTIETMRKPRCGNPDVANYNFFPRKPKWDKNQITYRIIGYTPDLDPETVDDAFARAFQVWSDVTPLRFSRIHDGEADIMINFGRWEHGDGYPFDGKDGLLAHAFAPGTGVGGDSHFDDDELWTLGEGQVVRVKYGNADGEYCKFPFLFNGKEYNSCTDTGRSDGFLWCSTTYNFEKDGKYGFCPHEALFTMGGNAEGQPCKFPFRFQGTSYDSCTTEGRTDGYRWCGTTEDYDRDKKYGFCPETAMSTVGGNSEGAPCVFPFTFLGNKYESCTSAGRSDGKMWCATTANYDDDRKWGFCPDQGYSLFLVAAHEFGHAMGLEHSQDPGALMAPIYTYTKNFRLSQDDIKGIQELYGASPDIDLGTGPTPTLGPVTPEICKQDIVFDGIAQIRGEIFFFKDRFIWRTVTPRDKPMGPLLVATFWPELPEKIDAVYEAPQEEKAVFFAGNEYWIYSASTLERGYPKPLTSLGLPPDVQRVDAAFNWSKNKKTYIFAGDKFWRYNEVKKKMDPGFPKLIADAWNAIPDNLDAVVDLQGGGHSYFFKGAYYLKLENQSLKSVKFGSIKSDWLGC
Thrombin inh = bovine thrombin protease inhibition, confirmation, counter-screen for Rpn11 inhibitor project, biochemical, fluorescence polarization, single concentration. shares compounds with Rpn11 block. bovine thrombin cleavage of Ub4-pepOG. inhibition, % at 20 µM. 1,900 tested, 13% active;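 active means mean inhibition at least 40% at 20 µM, or signal 3 deviations below plate average, so some actives read negative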
A number is an active result; – = inactive; · = not tested or not shown. Compounds with a hit are over-represented: about 2.3% of the library has one in this group of screens. Unless noted, no stated cut-off is given here; in the data, active means inhibition above about 40%; inactive means the rest.

SMILES | TPT1 inhibitor | IDE cell inh | Rin1 Abl inh | Calb FLC | Rpn11 block | IDE cell activ | TPT1 inh confirm | RNase T1 inh | Rpn11 inh conf | MMP-2 counter | Thrombin inh | others
COc1ccc2c3c([nH]c2c1)C(C)=NCC3 | 44 | – | – | · | 65 | – | – | 31 | – | – | –
COc1ccc2c(c1)[nH]c1c(C)nccc12 | – | – | – | · | – | – | · | · | · | · | ·
COc1cccc(C2CCN(CC(=O)Nc3cc(Cl)ccc3OC)CC2O)c1 (stereo not given) | – | – | – | – | – | – | · | · | · | · | ·
C=CCn1c(O)c(/C=C/C=Nc2ccccc2)c(=O)[nH]c1=O | 84 | 18 | – | – | 88 | – | 107 | 129 | 98 | – | – | IDE cell inh cf=–;HEK cytotox=–
COC(=O)C1=C(c2ccc(S(C)(=O)=O)cc2)C[C@@H]2CC[C@H]1N2C(=O)N1CCCCC1 | – | – | – | – | – | – | · | · | · | · | ·
C=CCn1c(=O)c(C=Nc2c(OC)cccc2[N+](=O)[O-])c(O)n(CCCC)c1=O | 51 | – | – | – | 78 | – | 30 | 39 | 53 | – | 47
CC(C)N1C(=O)/C(=C/C=C/c2ccco2)C(=O)N(Cc2ccco2)C1=O | 95 | – | – | – | 98 | – | 54 | 65 | 49 | – | 41
C=CCn1c(=O)c(C=Nc2cccc([N+](=O)[O-])c2)c(O)n(CCCC)c1=O | 113 | – | – | – | 69 | – | 36 | 47 | 46 | – | –
NC(=O)C1CCN(/C=C2\C(=O)NC(=O)N(Cc3ccco3)C2=O)CC1 | – | – | – | – | – | – | · | · | · | · | ·
O=C1NCN(c2ccccc2)C12CCN(C(c1cc3ccccc3o1)c1nnnn1C1CCCCC1)CC2 (stereo not given) | · | · | – | · | – | · | · | · | · | · | ·
COC(=O)C1=C(c2ccccc2OCc2ccccc2)C[C@@H]2CC[C@H]1N2C(=O)NCCOc1ccc(OC)cc1 | · | – | – | · | – | – | · | · | · | · | ·
CCCCCCn1c(O)c(C=Nc2c(C)n(C)n(-c3ccccc3)c2=O)c(=O)[nH]c1=O | – | – | – | – | – | – | · | · | · | · | ·
O=C1NC(=O)N(c2cccc(Cl)c2)C(=O)/C1=C\c1ccc(Sc2nc3ccccc3[nH]2)o1 | – | 26 | – | – | 58 | – | · | · | · | · | · | IDE cell inh cf=–;HEK cytotox=–
